Screens deposited in PubChem by several laboratories.
hcDAF12 agonist: H. contortus DAF-12 activation, primary screen; activation, % at 6.8 µM; actives 1.4% (n = 370,000); AID 652067; HEK293 hcDAF-12 lit1-tk-luc reporter, luminescence; 0% DMSO, 100% Δ7-dafachronic acid;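 active means activation above the mean of all tested compounds plus 3 SD, cut at about 5.5% in these data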
NR1D1 modulator: modulates human Rev-erb alpha binding to DNA; P20393; activity, % at 10 µM; actives 0.79% (n = 370,000); Rev-erbα–FITC-DNA binding, fluorescence polarization, 90 min;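 active means activity above about 14%, limit read from the data; passing the limit was not always enough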
DAX1 inh-1: inhibitors of DAX1 repression of SF-1 activated StAR promoter; HEK293T StAR-luciferase reporter, SF-1/DAX-1 repression relief; inhibition, % at 6.8 µM; AID 652010; actives 1.1% (n = 370,000);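 active means inhibition above the mean over all tested compounds plus 3 SD, cut at about 3.6% in these data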;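 further: higher inhibition means more luminescence from relief of DAX-1 repression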
ssDAF-12 act: S. stercoralis DAF-12 activation, primary screen | actives 1% (n = 370,000) | AID 652126 | activation, % at 6.8 µM | HEK293 ssDAF-12/GRIP1 lit1-tk-luc reporter, luminescence; % of 3 µM dafachronic acid response;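 active means activation above the mean over all tested compounds plus 3 SD, cut at about 0.9% in these data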
hgDAF12 agonist: activates the H. glycines DAF-12 receptor ligand-binding domain. activation, % at 6.8 µM. HEK293 GAL4-hgDAF12 UAS-luciferase reporter, agonist luminescence; normalized to butyrate control. actives 1.8% (n = 370,000). AID 687014;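 active means activation above a cutoff set at the mean of all screened compounds plus 3 SD, cut at about 10% in these data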
DAX1 inh-2: inhibitors of human orphan nuclear receptor DAX1 (NR0B1); P51843; HEK293 Gal4-DAX1 luciferase reporter, luminescence; inhibition, % at 6.75 µM; actives 0.99% (n = 340,000);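 active means inhibition above the mean over all tested compounds plus 3 SD, cut at about 4.2% in these data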;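 further: inhibition shows as a rise in luminescence from relieved DAX1 repression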
Target sequence (P51843 207-470 limits assumed): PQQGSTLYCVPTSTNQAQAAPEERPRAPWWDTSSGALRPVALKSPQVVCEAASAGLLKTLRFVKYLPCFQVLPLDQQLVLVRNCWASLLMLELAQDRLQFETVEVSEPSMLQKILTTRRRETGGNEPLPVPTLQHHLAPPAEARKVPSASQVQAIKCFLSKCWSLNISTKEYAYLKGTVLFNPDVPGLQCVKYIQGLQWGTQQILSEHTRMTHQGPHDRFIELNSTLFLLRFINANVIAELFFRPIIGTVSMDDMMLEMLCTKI
Rev-erbA confirm: Rev-erb alpha (human) modulation, hit confirmation | activation, % at 25 µM | AID 1259319 | shares compounds with NR1D1 modulator | actives 61% (n = 3,000) | Rev-erb alpha FITC-DNA binding, fluorescence polarization, 90 min;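 active means activation at or above a set limit, or at least 3 SD above the negative control mean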
RORg DNA counter: RORgamma DNA-binding activity, dose-response counter-screen | shares compounds with NR1D1 modulator | purified RORgamma protein-FITC-DNA binding, fluorescence polarization | IC50, µM | actives 8% (n = 910);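 active means Compounds whose fitted half-maximal concentration for disrupting protein-DNA binding is below 10 micromolar; the record names Rev-erb in its text, so the target is in doubt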
A number is an active result. Only some compounds are listed: those with a hit (about 4.8% of all), similar ones and a draw of the others.

Results for CCCN1CCCCC(NC(=O)COCc2ccccc2)C1=O (stereo not drawn) ?
hcDAF12 agonist: inactive; NR1D1 modulator: inactive; DAX1 inh-1: inactive; ssDAF-12 act: inactive; hgDAF12 agonist: inactive

How did C=CCN1[C@H](C)[C@H](c2ccccc2)Oc2cc(Br)ccc2S1(=O)=O do in these assays?
hcDAF12 agonist: inactive; NR1D1 modulator: inactive; DAX1 inh-1: inactive; ssDAF-12 act: inactive; hgDAF12 agonist: inactive

How did Cc1cccc(C)c1NC(=O)CSc1ncnc2[nH]ncc12 do in these assays?
hcDAF12 agonist: inactive; NR1D1 modulator: 23.1; DAX1 inh-1: inactive; ssDAF-12 act: inactive; hgDAF12 agonist: inactive; DAX1 inh-2: inactive; Rev-erbA confirm: 18.3

What do the screens show for `CC(C)CC(=O)Nc1cccc(-c2nc3ncccc3o2)c1`?
hcDAF12 agonist: inactive; NR1D1 modulator: inactive; DAX1 inh-1: inactive; ssDAF-12 act: inactive; hgDAF12 agonist: inactive; DAX1 inh-2: inactive

What do the screens show for `CC(C)(C)C(=O)Nc1ccc2oc(-c3cc(F)c(F)cc3Cl)nc2c1`?
hcDAF12 agonist: inactive; NR1D1 modulator: 22; DAX1 inh-1: inactive; ssDAF-12 act: inactive; hgDAF12 agonist: inactive; DAX1 inh-2: inactive; Rev-erbA confirm: inactive

Results for O=C(Nc1ccc(-c2ccc([N+](=O)[O-])cc2)cc1)c1ccccc1F ?
hcDAF12 agonist: inactive; NR1D1 modulator: inactive; DAX1 inh-1: inactive; ssDAF-12 act: inactive; hgDAF12 agonist: inactive; DAX1 inh-2: inactive

What do the screens show for `COc1ccc(-c2nsc3c(N4CCCCC4)ncnc23)cc1`?
hcDAF12 agonist: inactive; NR1D1 modulator: 20.4; DAX1 inh-1: inactive; ssDAF-12 act: inactive; hgDAF12 agonist: inactive; DAX1 inh-2: inactive; Rev-erbA confirm: inactive

Results for C[C@@H]1COc2cc(N3CCSCC3)ccc2S(=O)(=O)N1C ?
hcDAF12 agonist: inactive; NR1D1 modulator: inactive; DAX1 inh-1: inactive; ssDAF-12 act: inactive; hgDAF12 agonist: inactive

What do the screens show for `O=C(NNC(=O)c1cc(-c2ccncc2)nc2ccccc12)c1ccccc1F`?
hcDAF12 agonist: inactive; NR1D1 modulator: inactive; DAX1 inh-1: inactive; ssDAF-12 act: inactive; hgDAF12 agonist: inactive; DAX1 inh-2: inactive

Results for C[C@H]1[C@H](NC(=O)c2cccc(C(F)(F)F)c2)CC[C@@]23CCCN2C(=O)CCC[C@@H]13 ?
hcDAF12 agonist: inactive; NR1D1 modulator: inactive; ssDAF-12 act: inactive; hgDAF12 agonist: inactive

What do the screens show for `O=C(CSc1nc2ccccc2nc1N1CCCCC1)N1CCN(S(=O)(=O)c2cc(Cl)ccc2Cl)CC1`?
hcDAF12 agonist: inactive; NR1D1 modulator: 28; DAX1 inh-1: inactive; ssDAF-12 act: inactive; hgDAF12 agonist: inactive; Rev-erbA confirm: 30; RORg DNA counter: inactive

What do the screens show for `Cc1ccc2[nH]c(C)c(/C=C/c3cc[n+](C)cc3)c2c1`?
hcDAF12 agonist: inactive; NR1D1 modulator: 235; DAX1 inh-1: inactive; ssDAF-12 act: inactive; hgDAF12 agonist: inactive; DAX1 inh-2: inactive; Rev-erbA confirm: 182; RORg DNA counter: inactive

Results for CCOc1ccc(C(=O)Nc2sc3c(c2C(=O)OC)CC(C)(C)NC3(C)C)cc1 ?
hcDAF12 agonist: inactive; NR1D1 modulator: 70; DAX1 inh-1: inactive; ssDAF-12 act: inactive; hgDAF12 agonist: inactive; DAX1 inh-2: inactive; Rev-erbA confirm: inactive

What do the screens show for `CCOC(=O)N[C@H](C(=O)N1CCC[C@H]1C(=O)NCCc1ccccc1Cl)C1CCCCC1`?
hcDAF12 agonist: inactive; NR1D1 modulator: inactive; DAX1 inh-1: inactive; ssDAF-12 act: inactive; hgDAF12 agonist: inactive

Results for O=C(CN(CCc1ccccc1)S(=O)(=O)c1ccc(F)cc1)N1CCOCC1 ?
hcDAF12 agonist: inactive; NR1D1 modulator: inactive; DAX1 inh-1: inactive; ssDAF-12 act: inactive; hgDAF12 agonist: inactive

How did Cc1ccc(CNC(=O)c2nnn(CC(=O)Nc3cc(C)cc(C)c3)c2N)cc1 do in these assays?
hcDAF12 agonist: inactive; NR1D1 modulator: 24; DAX1 inh-1: inactive; ssDAF-12 act: inactive; hgDAF12 agonist: inactive; DAX1 inh-2: inactive; Rev-erbA confirm: 21

Results for O=C(C1=C(O)/C(=C/c2ccc(O)cc2)CCC1)C(F)(F)F ?
hcDAF12 agonist: inactive; NR1D1 modulator: inactive; DAX1 inh-1: inactive; ssDAF-12 act: inactive; hgDAF12 agonist: inactive; DAX1 inh-2: inactive

Results for Nc1nnc(-c2ccccc2F)s1 ?
hcDAF12 agonist: inactive; NR1D1 modulator: inactive; DAX1 inh-1: inactive; ssDAF-12 act: inactive; hgDAF12 agonist: inactive

Results for CC(C)CC[n+]1ccccc1/C=C/c1ccc(N(C)C)cc1 ?
hcDAF12 agonist: inactive; NR1D1 modulator: 32; DAX1 inh-1: inactive; ssDAF-12 act: inactive; hgDAF12 agonist: inactive; DAX1 inh-2: inactive; Rev-erbA confirm: 30; RORg DNA counter: inactive

Results for O=c1ccc(-c2ccc(S(=O)(=O)N3CCN(c4cccc(Cl)c4)CC3)o2)n[nH]1 ?
hcDAF12 agonist: inactive; NR1D1 modulator: 76; DAX1 inh-1: inactive; ssDAF-12 act: inactive; hgDAF12 agonist: inactive; DAX1 inh-2: inactive; Rev-erbA confirm: 86; RORg DNA counter: inactive

What do the screens show for `CCOC(=O)C(CN1CCCC1)c1ccccc1` (stereo not drawn)?
hcDAF12 agonist: inactive; NR1D1 modulator: 21; DAX1 inh-1: inactive; ssDAF-12 act: inactive; hgDAF12 agonist: inactive; DAX1 inh-2: inactive; Rev-erbA confirm: inactive

How did CCN(CC)CCN1C(=O)C(=O)/C(=C(/O)c2ccc(OC(C)C)cc2)C1c1cccs1 (stereo not drawn) do in these assays?
hcDAF12 agonist: inactive; NR1D1 modulator: 41; DAX1 inh-1: inactive; ssDAF-12 act: inactive; hgDAF12 agonist: inactive; DAX1 inh-2: inactive; Rev-erbA confirm: 27

What do the screens show for `O=C(COc1ccc2c(c1)CCC2)Nc1ccccn1`?
hcDAF12 agonist: inactive; NR1D1 modulator: inactive; DAX1 inh-1: inactive; ssDAF-12 act: inactive; hgDAF12 agonist: inactive; DAX1 inh-2: inactive

How did Cn1nnnc1SCC1=C(C(=O)O)N2C(=O)[C@H](NC(=O)C(O)c3ccccc3)C2SC1 (stereo partly drawn) do in these assays?
NR1D1 modulator: inactive

Results for COc1ccnc(N2CCN(c3cccc(C(F)(F)F)c3)CC2)c1C#N ?
hcDAF12 agonist: inactive; NR1D1 modulator: 28; DAX1 inh-1: inactive; ssDAF-12 act: inactive; hgDAF12 agonist: inactive; DAX1 inh-2: inactive; Rev-erbA confirm: inactive

What do the screens show for `Cc1ccc2c(c1)c(/C=C/c1cc[n+](C)cc1)c(C)n2C`?
hcDAF12 agonist: inactive; NR1D1 modulator: 280; DAX1 inh-1: inactive; ssDAF-12 act: inactive; hgDAF12 agonist: inactive; DAX1 inh-2: inactive; Rev-erbA confirm: 224; RORg DNA counter: inactive
